TCR activator = activators of T cell receptors; primary human leukocytes, anti-CD3, IL-2 HTRF, 48 h; Potency, µM (series often up to 9.22 µM), inactives show at the highest dose activation of IL-2 secretion, actives largely listed as activators; 330,000 tested, under 10 active; AID 504894; note: % of control where 0% means no effect
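Using a-CD3 beads without co-stimulation, primary human leukocytes were exposed to compounds for 48 hr. An HTRF IL-2 kit measured the cytokine, with europium-to-d2 energy transfer producing emission at 665nm upon 320nm excitation.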
uPA generation = cell surface uPA generation inhibition; Potency, µM (top dose mostly 38.3 µM), for the others: at the highest dose activity change, negative = inhibition, usual class: inhibitors; cell surface uPA generation assay, qHTS; AID 540303; 0.31% of 330,000 active; active = well fitted inhibition curve with a large enough effect; inconclusive = small, poorly fitted or top-dose-only effect; inactive = no such curve, though single readings can be large or run the other way; tested in mouse RAW 264.7 cells; note: potency is the fitted concentration of half-maximal effect; % is set by controls: 0 for no effect and ±100 for the full control effect; nearly all actives have a fitted effect of over 55% in size
ClpP mod = qHTS Assay for Activators of ClpP | purified B. subtilis ClpP, FRET peptide cleavage, 20 min | Potency, µM (series often up to 57.5 µM), for the others: at the highest dose activity change, negative = active | 1.9% of 340,000 active | AID 651965, 2013; active = well fitted falling curve with a large enough effect; inconclusive = small, poorly fitted or top-dose-only effect; inactive = no such curve, though single readings can be large or run the other way; note: potency is the fitted concentration of half-maximal effect; the source files actives as falling curves though it sought activators and does not explain the sign; nearly all actives have a fitted effect of over 65% in size
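FRET quenching reversal measured ClpP activation: 10 microg/mL B. subtilis ClpP at pH 8 with the FRET-FV decapeptide, read at 430 nm after 320 nm excitation. The 20-min minus 0-min signal was scaled between DMSO/no-enzyme wells and ADEP (5.8 microM final).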
Sfp PPTase inh = Sfp phosphopantetheinyl transferase inhibition. Q9F4F7. Biochemical Sfp PPTase activity, qHTS. 3.5% of 310,000 active. Potency, µM, without a hit: largest response in the series, negative = inhibition, actives largely listed as inhibitors;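 note: the enzyme is Sfp with the accession as filed and its product quenches rhodamine fluorescence; potency is the fitted concentration of half-maximal effect; 0% = enzyme reaction without inhibitor and -100% = no enzyme wells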
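With Hepes-Na pH 7.6 buffer containing 10 mM MgCl2, Sfp (15 nM) modified BHQ-2-YbbR (12.5 uM) using rhodamine-CoA (5 uM). Two reads 30 minutes apart at 525/598 nm yielded each well's rate.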
The depositor's hits bear a star; ? = inconclusive; . = not tested or not shown; [ ] = dose if it differs, or a comment. Sampled rows, rich in hits. Any-hit rate of the full collection: about 4.2%. Unless noted, calls come from the whole dose curve; as a rule, active = well fitted curve in the direction sought with a large enough effect; inconclusive = small, poorly fitted or top-dose-only effect, or another doubt; inactive = no such curve, though single readings can be large; an effect the other way counts as inactive or inconclusive.

SMILES	TCR activator	uPA generation	ClpP mod	Sfp PPTase inh
CC(CC(=O)O)Nc1ccccc1O (stereo not given)	-4.4%	2.0%	.	35.5µM*
COc1cccc2[nH]c3c(N4CCC5(CC4)OCCO5)ncnc3c12	9.3%	-14.5%	4.0%	2.7%
COCCCNC(=O)c1c(N)n(/N=C/c2cccs2)c2nc3ccccc3nc12	0.2%	5.8%	31.6µM*	11.2%
CN(C)S(=O)(=O)c1ccc2c(c1)N(CC(=O)Nc1ccc(F)cc1)C(=O)CS2	.	.	-0.5%	.
Cc1ccc(OCC(=O)Nc2ccc(O)c(C(=O)O)c2)cc1C	0.6%	4.5%	22.4µM*	-16.2%
Cc1cc(OCC(=O)OCC(=O)NCc2ccc3c(c2)OCO3)ccc1Cl	0.9%	9.9%	-1.3%	.
Cc1noc(C)c1-c1ccc2ncnc(NCc3cc(F)cc(F)c3)c2c1	.	.	.	7.9%
CCOc1ccc(C(=O)Nc2ccc(N3CCN(C(=O)c4ccco4)CC3)cc2)cc1Br	-10.8%	5.9%	43.2%	.
Cc1cc(N2CCOCC2)n2nc(-c3cccc(F)c3)cc2n1	-0.2%[46.1 µM]	.	?	-8.8%
CCCCCOCC1CC(C/C(C)=N/Nc2nc(-c3ccccc3)cs2)C(=O)O1 (stereo not given)	1.2%	11.9%	1.5%	70.8µM*
Cn1ccnc1-c1nnn(-c2ccc(Cl)c(Cl)c2)n1	2.1%	13.3%	-2.9%	.
O=[N+]([O-])c1ccc(-c2ccc(/C=N/Nc3nc(NCc4ccccc4)nc(N4CCOCC4)n3)o2)cc1	-0.1%	-5.6%	.	13.5%
C=CCSc1ccccc1C(=O)Nc1ncn[nH]1	3.0%	11.9%	-1.4%	-5.2%
CCN(c1ccccc1)S(=O)(=O)c1nnc(NC(=O)c2ccccc2)s1	.	.	-13.6%	.
CC(=O)C(Sc1nc(N(C)C)nc(N(C)C)n1)C(=O)Nc1ccccc1 (stereo not given)	-8.3%	-0.8%	.	-10.9%
CC(C)n1cnc2c(=S)nc[nH]c21	-0.5%	-3.2%	1.9%	8.91µM*
Cc1ccc(/C=C2\SC(=S)N(Cc3ccccc3)C2=O)o1	-4.5%	4.0%	-1.3%	?
CCOC(=O)c1ccccc1Nc1nc2ccc(C)cc2n2nnnc12	.	.	-0.9%	.
Cc1c(Cl)cccc1NC(=O)c1ccc2c(c1)nnn2C1CCCC1	.	.	-4.1%	.
Nc1ccc(Br)c2c1C(=O)c1ccccc1C2=O	-1.2%	-9.5%	1.0%	50.1µM*
ON/C=N/C(=S)Nc1ncc(C(F)(F)F)cc1Cl	-9.0%	3.6%	.	-1.9%
O=C(c1ccccc1NS(=O)(=O)c1ccc(F)cc1)N1CCOCC1	2.7%	0.2%	-1.7%	13.2%
Cc1cc(C)nc(SCC(=O)c2ccc(C)c(C)c2)n1	.	4.6%	0.9%	-9.2%
COc1ccccc1NC(=O)NCc1cccn1Cc1ccccc1	.	.	-3.0%	.
O=C(CC1N=C2c3ccccc3N=C(SCc3ccccc3Cl)N2C1=O)NC1CCCCC1 (stereo not given)	.	.	-4.1%	.
SMILES	TCR activator	uPA generation	ClpP mod	Sfp PPTase inh
O=S(=O)(NCC(O)COCc1ccco1)c1cccs1 (stereo not given)	5.6%	5.2%	1.6%	44.7µM*
CN=C1N[C@H](c2ccccc2)N(c2ccccc2)S1	.	.	.	112µM*
C#CCOc1ccccc1CNC1CCN(Cc2ccccc2)CC1	-1.7%	-10.9%	-4.9%	79.4µM*
CN(C)Cc1c(C(=O)N/N=C/c2cccs2)nnn1-c1nonc1N	-2.4%	11.2%	-1.4%	16.4%
CCNC(=S)N(Cc1c(C)noc1C)c1ccccc1	3.5%[46.1 µM]	4.8%	-2.2%	-9.4%
CCOc1ccc2[nH]c(=O)c(CN(Cc3ccc(F)cc3)C(=O)c3ccco3)cc2c1	1.5%	-13.2%	-20.1%	-7.7%
Cc1ccc2nc(-c3ccc4c(c3)OCCO4)cn2c1	7.1%	-15.3%	.	12.9%
O=C(CC1CS(=O)(=O)CC1CC(=O)Nc1ccc2c(c1)OCCO2)Nc1ccc2c(c1)OCCO2 (stereo not given)	13.5%	-0.5%	-2.8%	22.4µM*
Cc1ccc(S(=O)(=O)N2CCN(Cc3ccco3)CC2)c(C)c1	0.7%	0.5%	.	7.4%
CC(C)=CCN1CCN(CCC2=C(C)CCCC2(C)C)CC1CCO (stereo not given)	1.5%	-1.8%	-0.3%	16.3%
O=C(O)COc1ccccc1C(Nc1cccnc1)c1cc(Cl)c2cccnc2c1O (stereo not given)	-1.4%	3.3%	.	22.4µM*
COc1ccc(CNC(=O)C2CCCN(Cc3nc(-c4cccc(C)c4)oc3C)C2)cc1 (stereo not given)	-7.4%	-20.4%	-1.2%	56.2µM*
O=C(NCCCN1CCN(c2ccccc2)CC1)c1nnc(Cc2c(F)cccc2Cl)o1	.	.	-1.7%	.
O=C(Nc1ccc2c(c1)C(=O)NC2=O)c1cc(Cl)ccc1Cl	8.9%	10.3%	31.6µM*	7.2%
COc1cc(/C=N/Nc2ccc(Cl)nn2)cc(OC)c1O	3.7%	?	-0.5%	50.1µM*
Cc1c(NC(=O)c2ccc(N3CCC(C)CC3)c([N+](=O)[O-])c2)cccc1-c1nc2ccccc2o1	.	.	-3.0%	.
CCN1/C(=C/C=C/c2oc3ccc(-c4ccccc4)cc3[n+]2CC)Oc2ccc(-c3ccccc3)cc21	0.6%	-15.0%	.	11.2µM*
COc1ccc(N2CCN(C(CNC(=O)c3c(F)cccc3F)c3ccc4c(c3)OCO4)CC2)cc1 (stereo not given)	.	.	-4.4%	.
CCOC(=O)CN1C(=O)CN(c2ccc(C)cc2)C1=O	-1.3%[46.1 µM]	2.0%	2.5%	17.7%
COc1cccc(C(=O)Nc2ccccc2C(=O)OCc2cc(=O)n3c4c(sc3n2)CCCC4)c1	.	.	-15.9%	.
CCC(=O)N1N=C(c2ccc(C)o2)CC1c1ccc(Br)cc1 (stereo not given)	0.8%[46.1 µM]	0.3%	-20.5%	50.1µM*
Cc1cc(NCCCn2ccnc2)n2ncc(-c3ccc(Cl)cc3)c2n1	.	-21.2%	20µM*	-4.9%
Cc1ccc(S(=O)(=O)N2CCCc3cc(NS(=O)(=O)c4ccc(C)c(C)c4)ccc32)cc1	.	.	-1.0%	.
N#Cc1c(/N=C/C=C/c2ccccc2)sc2c1CCCC2	.	-1.7%	-0.6%	25.1µM*
CCc1sc(C(=O)Nc2cc(Cl)ccc2N2CCCCC2)cc1C	-18.8%	1.4%	22.4µM*	-4.5%
SMILES	TCR activator	uPA generation	ClpP mod	Sfp PPTase inh
Cc1ccc2c(CC(=O)Nc3cccc(Cl)c3C)coc2c1	.	.	1.3%	.
Cc1ccc(C=Nc2ccccc2C(N)=O)cc1	5.7%	.	31.6µM*	12.5%
C=CCSC1=C(C#N)C(c2ccccc2C)CC(=O)N1 (stereo not given)	-4.5%	0.3%	28.2µM*	?
Cc1cccn2c(=O)c3cc(C(N)=S)c(=N)n(CCCOC(C)C)c3nc12	-30.8%	-3.4%	15.8µM*	?
CCOc1ccc2[nH]c(=O)c(CN(Cc3ccccc3OC)C(=O)c3ccccc3)cc2c1	.	.	31.6µM*	-0.5%
COc1ccccc1NC(=O)Cn1c(=O)n(Cc2ccco2)c(=O)c2oc3ccccc3c21	.	.	31.6µM*	.
N#Cc1c(SCC(N)=O)nc2c(c1-c1ccncc1)CCCC2	-4.4%	1.0%	.	-40.6%
CN(CC(=O)Nc1cccc(F)c1)C(=O)CCCN1C(=O)c2cccc3cccc(c23)C1=O	-3.0%	-4.9%	14.1µM*	.
COCCOC(=O)c1c(C)n(S(=O)(=O)c2ccc(C)cc2)c2ccc(NS(=O)(=O)c3ccc(C)cc3)cc12	.	.	-0.2%	.
